Experimental data reported in PubChem BioAssay (NCATS).
“And” between values parts separate entries of the source, which are not always exact repeats. Identical values can stand only once. Results filed as inconclusive are left out. Where a call stands in place of a potency, no number is given. The source made the active and inactive calls. Calls come from the whole dose curve; as a rule, active = well fitted curve in the direction sought with a large enough effect; inconclusive = small, poorly fitted or top-dose-only effect, or another doubt; inactive = no such curve, though single readings can be large; an effect the other way counts as inactive or inconclusive.

Tests used:
[1] = P-glycoprotein substrates identified in KB-8-5-11 adenocarcinoma cell line, qHTS therapeutic library screen (AID 1346987); note: nearly all actives have a fitted effect of over 65% in size
How it was run: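 Luminescence from CellTiter-Glo, read 5 min after addition, quantified survival of KB-8-5-11 (P-gp-overexpressing) cells exposed to compounds for 72 h. AC50 was derived from concentration-response curves.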

[2] = NS1 protein of Zika virus - qHTS assay to identify small molecule inhibitors in human HEK 293 cells (AID 1347053); note: nearly all actives have a fitted effect of over 55% in size
How it was run: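 In this cell-based screen, HEK 293 cultures received compound for one hour before Zika MR766 at MOI = 0.5. NS1 was quantified 24 hours later by TR-FRET, normalized to virus-free wells and infected wells.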

[3] = qHTS of pediatric cancer cell lines to identify multiple opportunities for drug repurposing: Primary screen for TC32 cells (AID 1347089); note: nearly all actives have a fitted effect of over 60% in size
How it was run: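 A viability screen of TC32 cells was run over 48 h, with primary MIPE doses spanning 0.78 nM–46 µM and NPC doses 0.59 nM–46 µM. ATP luminescence (CellTiter-Glo) served as the read-out.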
Potency is the fitted concentration of half-maximal effect.

Row | SMILES | Potency [1] | Potency [2] | Potency [3]
1 | CCOC(=O)N1c2ccc(C(F)(F)F)cc2[C@@H](N(Cc2cc(C(F)(F)F)cc(C(F)(F)F)c2)C(=O)OC)C[C@H]1CC | inactive | inactive | inactive
2 | Cc1ccc(S(=O)(=O)OCC(=O)Nc2ccc(C(=O)O)c(O)c2)cc1 | inactive | inactive | inactive
3 | COc1cc([C@H]2Oc3cc([C@H]4Oc5cc(O)cc(O)c5C(=O)[C@H]4O)ccc3O[C@H]2CO)ccc1O | inactive | inactive | inactive
4 | COc1ccc2c(c1)CC[C@H]1[C@@H]2CC[C@]2(C)[C@@H](NCCCCCCN3C(=O)C=CC3=O)CC[C@H]12 | inactive | inactive | inactive
5 | Cc1cc(CS(=O)(=O)c2ccccc2)cc(OCc2ccc(CN3CCC[C@H]3CO)cc2)c1 | 4.18 µM (active) | inactive | inactive
6 | CC1(C)[C@H]2CC[C@]3(C)[C@@H](C(=O)C=C4[C@@H]5C[C@@](C)(C(=O)O)CC[C@]5(C)CC[C@]43C)[C@@]2(C)CC[C@@H]1O | inactive | inactive | inactive
7 | Cc1ccccc1-n1c(Cn2nc(-c3cccc(O)c3)c3c(N)ncnc32)nc2cccc(C)c2c1=O | inactive | inactive | inactive
8 | C=C[C@@H]1CN2CCC1C[C@@H]2C(O)c1ccnc2ccc(OC)cc12 (some centres undefined) | inactive | inactive | inactive
9 | N#CC(c1ccc(Cl)cc1)c1c(Cl)cc(-n2ncc(=O)[nH]c2=O)cc1Cl (centres undefined) | inactive | inactive | inactive
10 | COC(=O)[C@H](c1ccccc1Cl)N1CCc2sccc2C1 | inactive | inactive | inactive
11 | CCC[C@@H](NC(=O)[C@@H]1[C@H]2CCC[C@@H]2CN1C(=O)[C@@H](NC(=O)[C@@H](NC(=O)c1cnccn1)C1CCCCC1)C(C)(C)C)C(=O)C(=O)NC1CC1 | inactive | inactive | inactive
12 | CCn1c(-c2nonc2N)nc2cncc(CNC3CCNCC3)c21 | inactive | inactive | inactive
13 | CNC1CCC(N(Cc2cccc(-c3ccncc3)c2)C(=O)c2sc3ccccc3c2Cl)CC1 (centres undefined) | 11.8 µM (active) and 20.6 µM (active) | 9350 nM (active) | inactive
14 | CN1C(=O)C[C@H](C(=O)N[C@@H](Cc2cnc[nH]2)C(=O)N2CCC[C@@H]2C(N)=O)NC1=O | inactive | inactive | inactive
15 | Cc1ccc2c(=O)c3cccc(CC(=O)O)c3oc2c1C | inactive | inactive | inactive
16 | Cc1cc2nc3c(=O)[nH]c(=O)nc-3n(CC(O)C(O)C(O)CO)c2cc1C (centres undefined) | inactive | inactive | inactive
17 | CN(C)CCOc1ccc(C(=C(CCCl)c2ccccc2)c2ccccc2)cc1 | inactive | inactive | inactive
18 | NC(=O)c1ccc(N(C(N)=O)c2c(F)cccc2F)nc1-c1ccc(F)cc1F | inactive | inactive | inactive
19 | COc1cc(C=CC(=O)O)ccc1O | inactive | inactive | inactive
20 | CC[C@H](C)C(=O)O[C@H]1C[C@H](O)C=C2C=C[C@H](C)[C@H](CC[C@@H](O)C[C@@H](O)CC(=O)O)[C@H]21 | inactive | inactive | inactive
21 | Cc1ccc(C(=O)N(CCCN)[C@@H](c2nc3cc(Cl)ccc3c(=O)n2Cc2ccccc2)C(C)C)cc1 | 0.118 µM (active) | inactive | 16.5 nM (active)
22 | O=C(Nc1ccccc1)Nc1ccc(-c2ccc(C(=O)[C@H]3CCC[C@H]3C(=O)O)cc2)cc1 | inactive | inactive | inactive
23 | O=C(Nc1cccc(Cl)c1)Nc1ncc(CCNc2ncnc3ccsc23)s1 | 1.16 µM (active) | inactive | 739 nM (active)
24 | CNC(=O)[C@H](CC1=CN=C2C=CCC=C12)NC(=O)[C@@H](CC(=O)NO)CC(C)C | inactive | inactive | inactive
25 | CC(C)=CCCC(C)=CCCC(C)=CCCC(C)=CCCC(C)=CCCC(C)=CCCC(C)=CCCC(C)=CCCC(C)=CCO | inactive | inactive | inactive
26 | CC1CCN(c2cc(N3CCN(C)CC3)ccc2NC(=O)c2cc(C#N)c[nH]2)CC1 | inactive | inactive | inactive
27 | COc1cc(F)c(C(C)C)cc1-c1ccc(C(F)(F)F)cc1CN1C(=O)O[C@H](c2cc(C(F)(F)F)cc(C(F)(F)F)c2)[C@@H]1C | inactive | inactive | inactive
28 | O=C(O)C1=CO[C@@H](O[C@@H]2O[C@H](CO)[C@H](O)[C@H](O)[C@H]2O)[C@@H]2C(CO)=CC[C@H]12 | inactive | inactive | inactive
